Shown are actives, neighbours in structure and some others; about 3.1% of the full set was active somewhere.
PP5 primary – inhibitors of human protein phosphatase 5 (PP5). inhibition, % at 6.7 µM. hit rate 0.18% among 320,000. purified PP5c, OMFP substrate fluorescence;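 active means inhibition above the campaign's mean inhibition across all tested compounds plus 3 SD, cut at about 9.5% in these data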;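 further: 0% = DMSO only and 100% = 100 µM cantharidin control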
SKKanGAS inh – blocks kanamycin growth of S. pyogenes SKKanGAS strain; inhibition, % at 7.5 µM; BacTiter-Glo, 6 h; hit rate 1.3% among 300,000;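 active means mean replicate score, as percent of positive control median, at least 50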;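 further: strain carries kanamycin resistance gene driven by streptokinase promoter and grows in 40 µg/ml kanamycin; loss of luminescence reflects streptokinase promoter inhibition or plain growth inhibition; 0% = median of DMSO wells and 100% = positive control at its reference dose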
PP1 inh – counter-screen for PP5 inhibitors: inhibitors of human PP1-alpha; P62136; purified PP1alpha, OMFP fluorescence; inhibition, % at 6.7 µM; hit rate 0.9% among 320,000; AID 2235;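 active means inhibition above the mean inhibition of all tested compounds plus 3 SD, computed separately for each screening campaign, cut at about 15% in these data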
Target sequence (P62136 whole entry, looked up): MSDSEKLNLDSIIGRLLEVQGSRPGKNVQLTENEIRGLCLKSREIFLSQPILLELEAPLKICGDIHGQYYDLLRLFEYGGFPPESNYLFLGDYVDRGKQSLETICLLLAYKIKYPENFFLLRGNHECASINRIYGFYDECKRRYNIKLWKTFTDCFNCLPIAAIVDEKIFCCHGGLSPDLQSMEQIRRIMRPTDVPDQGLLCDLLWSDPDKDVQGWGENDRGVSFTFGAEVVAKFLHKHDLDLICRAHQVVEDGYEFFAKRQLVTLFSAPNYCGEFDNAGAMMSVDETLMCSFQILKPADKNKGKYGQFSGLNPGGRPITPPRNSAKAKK
CSC inhib – blocks cancer stem cells | cancer stem cell-like cells viability, luminescence | inhibition, % at 7.5 µM | hit rate 1.1% among 300,000 | AID 2717; in the data active means inhibition above about 75%; tested in HMLE shEcad cells
Beta apoptosis – blocks beta cell apoptosis | INS-1E cytokine-induced death, ATP luminescence, 48 h; percent of positive-control rescue, neutral wells zero | protection from apoptosis, % (concentration not given with the values) | hit rate 0.8% among 300,000;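 active means Every replicate reaches about 75%, or at least half do and their mean reaches it too, limit read from the data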;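 further: 0% = cytokine-treated negative control wells and 100% = positive control rescue; higher means more ATP so stronger rescue from cytokine killing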
Starred values were filed as active, the others as inactive.

Results for NC(=O)NC(CC(=O)Nc1cccnc1)c1cccc(Br)c1 (stereo not given) ?
PP5 primary: 0.0; SKKanGAS inh: 6.8; PP1 inh: -2.0; CSC inhib: 10.2; Beta apoptosis: -9.6

What do the screens show for `CC1=C(C)CC(C(=O)Nc2ccc(C(=O)N3CCOCC3)cc2)C(C(=O)O)C1` (stereo not given)?
PP5 primary: -0.9; SKKanGAS inh: -2.8; PP1 inh: -1.8; CSC inhib: 8.7; Beta apoptosis: -1.2

How did O=C(Cn1cnc2sc(-c3ccccc3)cc2c1=O)NCc1ccccc1 do in these assays?
PP5 primary: 5.3; SKKanGAS inh: -8.0; PP1 inh: 15.2*

Results for COc1cc(NC(=O)c2csc(N)n2)cc(C(=O)Nc2cccc(C(F)(F)F)c2)c1 ?
PP5 primary: 2.6; SKKanGAS inh: 14.9; PP1 inh: -0.5; CSC inhib: 87.8*; Beta apoptosis: 19.3

Results for O=c1[nH]c(S)c(/C=C2\C=Nc3ccccc32)s1 ?
PP5 primary: 0.4; SKKanGAS inh: 29.1; PP1 inh: 2.7; CSC inhib: 10.4; Beta apoptosis: -0.2

What do the screens show for `Cc1ccc2c(c1)Oc1ccc(NC(=O)CCCl)cc1C(=O)N2`?
PP5 primary: 1.2; SKKanGAS inh: 8.2; PP1 inh: -1.6; CSC inhib: 92.4*; Beta apoptosis: -1.6

How did O=C(Nc1ccc(Cl)cc1)[C@@H]1[C@@H]2C(=O)N(c3ccc4ccccc4c3)C(=O)[C@@H]2[C@H]2C=CC=NN21 do in these assays?
PP5 primary: 2.1; SKKanGAS inh: 4.8; PP1 inh: 15.2*; CSC inhib: -0.6; Beta apoptosis: -11.0

What do the screens show for `COC(=O)c1c(C)[nH]c(C(=O)/C=C/c2ccccc2F)c1C`?
PP5 primary: 0.7; SKKanGAS inh: -2.1; PP1 inh: -0.2; CSC inhib: 9.6; Beta apoptosis: 4.5

Results for CCN1CCN(c2ccc(NC(=O)c3ccco3)cc2)CC1 ?
PP5 primary: 1.5; SKKanGAS inh: 6.8; PP1 inh: -3.7; CSC inhib: -10.6; Beta apoptosis: -0.8

How did Cc1cc(S(=O)(=O)N2CCN=C2c2ccccc2)ccc1F do in these assays?
PP5 primary: 1.3; SKKanGAS inh: -8.0; PP1 inh: -3.9; CSC inhib: -5.0; Beta apoptosis: -2.9

Results for CC(C)(C)c1cc(C(c2cccnc2)N2CCN(CCO)CC2)cc(C(C)(C)C)c1O (stereo not given) ?
PP5 primary: 1.4; SKKanGAS inh: -42.8; PP1 inh: -0.3; CSC inhib: 195.5*; Beta apoptosis: 8.8

What do the screens show for `Cc1ccc(S(=O)(=O)Nc2ccccc2N(C)S(=O)(=O)c2ccc(C)cc2)cc1`?
PP5 primary: 0.7; SKKanGAS inh: 3.5; PP1 inh: -0.1; CSC inhib: 32.2; Beta apoptosis: 109.5*

What do the screens show for `CCc1cc(=O)[nH]c(SCc2ccc(C)cc2)n1`?
PP5 primary: 1.7; SKKanGAS inh: 4.6; PP1 inh: -3.0; CSC inhib: -7.5; Beta apoptosis: -3.4

Results for O=C(Nc1nccs1)c1ccc(-c2ccc(F)c(Cl)c2)o1 ?
PP5 primary: -1.0; SKKanGAS inh: 75.3*; PP1 inh: 8.1; CSC inhib: 17.2; Beta apoptosis: 2.2

Results for C=CCn1nc([N+](=O)[O-])nc1Sc1cccc2cccnc12 ?
PP5 primary: 0.8; SKKanGAS inh: -5.6; PP1 inh: -0.8; CSC inhib: -18.3; Beta apoptosis: 95.2*

How did CN(C)CC(C(=O)c1ccccc1)c1ccccc1 (stereo not given) do in these assays?
PP5 primary: 0.1; SKKanGAS inh: -5.4; PP1 inh: 1.9; CSC inhib: 54.2; Beta apoptosis: 106.5*

What do the screens show for `CC1=C(C)/C(=N\OS(=O)(=O)c2ccccc2)C=CC1=O`?
PP5 primary: -1.4; SKKanGAS inh: 0.7; PP1 inh: -3.0; CSC inhib: 3.6; Beta apoptosis: 113.2*

Results for Cc1ccc(F)c([C@H]2C3C=CCC(c4ccccc4)C3C(=O)N2Cc2ccccc2)c1 (stereo not given in full) ?
PP5 primary: 1.7; SKKanGAS inh: 50.0*; PP1 inh: 2.6; CSC inhib: 121.6*; Beta apoptosis: 109.1*

Results for NC(=O)c1c(-c2ccc(Cl)cc2Cl)csc1NC(=O)Cc1ccccc1 ?
PP5 primary: 5.0; SKKanGAS inh: 10.0; PP1 inh: 11.1; CSC inhib: 4.6; Beta apoptosis: 96.2*

How did Cc1ccc(S(=O)(=O)N/N=C/c2cccc3nccnc23)cc1 do in these assays?
PP5 primary: 0.5; SKKanGAS inh: 3.0; PP1 inh: 1.7; CSC inhib: 0.5; Beta apoptosis: -0.4

How did CN(C)c1ccc(C(O)P(=O)(OCc2ccccc2)c2ccc(N(C)C)cc2)cc1 (stereo not given) do in these assays?
PP5 primary: 2.1; SKKanGAS inh: -1.9; PP1 inh: -1.6; CSC inhib: 5.2; Beta apoptosis: 3.4

What do the screens show for `Cc1ccc(C)c(NC(=O)COC(=O)c2cc3ccccc3oc2=O)c1`?
PP5 primary: 0.6; PP1 inh: 3.6; Beta apoptosis: 0.4

Results for CSc1cccc(NC(=O)CCc2ccccc2)c1 ?
PP5 primary: 1.2; SKKanGAS inh: -7.2; PP1 inh: -0.7; CSC inhib: 0.2

What do the screens show for `Cc1nc2ccccc2n1CC(=O)NN`?
PP5 primary: 0.7; SKKanGAS inh: 7.1; PP1 inh: -5.2; CSC inhib: -5.8; Beta apoptosis: -3.8

Results for CCOC(=O)c1c(C)n(-c2ccc(C)cc2)c2ccc(OCC(O)CNCC3CCCO3)cc12 (stereo not given) ?
PP5 primary: 3.7; SKKanGAS inh: 41.7; PP1 inh: 16.0*; CSC inhib: 118.3*; Beta apoptosis: 23.5

How did Cc1ccc(S(=O)(=O)CNC(=S)c2ccc3ccccc3c2)cc1 do in these assays?
PP5 primary: 4.8; SKKanGAS inh: 62.4*; PP1 inh: 4.4; CSC inhib: -0.3; Beta apoptosis: -9.3

Results for CCC(C)NC(=O)c1cn(CC)c2cc(N3CCN(C)CC3)c(F)cc2c1=O (stereo not given) ?
PP5 primary: 2.0; SKKanGAS inh: -3.7; PP1 inh: -0.4; CSC inhib: 29.0; Beta apoptosis: -5.6

Results for Cc1cc(C)nc(SCc2ccc(C(=O)N/N=C/c3ccncc3)cc2)n1 ?
PP5 primary: 0.1; SKKanGAS inh: -4.4; PP1 inh: -2.9; CSC inhib: -2.1; Beta apoptosis: -2.5

Results for CN(CC(=O)Nc1ccccc1Oc1ccccc1)Cc1ccccc1F ?
PP5 primary: 0.5; SKKanGAS inh: 3.4; PP1 inh: 6.3; CSC inhib: 91.4*; Beta apoptosis: -6.9

How did O=C(NC12CC3CC(CC(C3)C1)C2)c1ccc(-c2cccc(Cl)c2)o1 do in these assays?
PP5 primary: -1.2; SKKanGAS inh: 9.1; PP1 inh: -0.1; CSC inhib: 94.8*; Beta apoptosis: 16.0

What do the screens show for `CCC(C)Sc1nc(O)cc(=O)[nH]1` (stereo not given)?
PP5 primary: -1.0; SKKanGAS inh: -7.4; PP1 inh: -0.1; CSC inhib: -6.7; Beta apoptosis: -7.8

What do the screens show for `O=C1c2ccc3c4c(ccc(c24)C(=O)N1c1cccc(O)c1)C(=O)N(c1cccc(O)c1)C3=O`?
PP5 primary: 1.0; SKKanGAS inh: 65.0*; PP1 inh: 4.6; CSC inhib: 12.0; Beta apoptosis: 117.8*

Results for CC(C)(C)[C@@H]1CCC(=O)N(CC[C@H](Sc2ccc(Br)cc2)c2ccccc2)CC1 ?
CSC inhib: 107.6*; Beta apoptosis: 8.3

What do the screens show for `C#CCOCCOCCOCCNc1nc(N2CCN(C(=O)CCCCCCCCCCNC(=O)Cn3cc(CCCCCN)nn3)CC2)nc(N2CCN(C(=O)CCCCCCCCCCNC(=O)Cn3cc(C[C@@H](C)O)nn3)CC2)n1`?
PP5 primary: -2.6; PP1 inh: 12.7; CSC inhib: -28.9; Beta apoptosis: 10.2

How did CCC1C/C(=C\c2cc(OC)c(OC)cc2OC)C(=O)/C(=C/c2cc(OC)c(OC)cc2OC)C1 (stereo not given) do in these assays?
PP5 primary: 2.4; SKKanGAS inh: 38.0; PP1 inh: -1.4; CSC inhib: 6.2; Beta apoptosis: 1.0

Screening data deposited in PubChem by several laboratories.
